ADAM17 inh: inhibits human ADAM17; 370,000 tested, 0.83% active; recombinant ADAM17, EDANS/DABCYL FRET peptide cleavage; inhibition, % at 6.95 µM; AID 720648;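 active = inhibition above the mean of compounds lying between control limits plus 3 SD, set per campaign, cut at about 8.5% in these data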;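 note: 0% = DMSO-only wells as the low control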
proKLK7 act: proKLK7 (human) activation, primary screen; P49862; purified proKLK7, EDANS-DABCYL substrate fluorescence; 100% is mature enzyme control, 0% vehicle; activation, % at 7 µM; 370,000 tested, 0.9% active; AID 652039;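 active = activation above the mean of all tested compounds plus 3 SD, computed per campaign excluding outliers beyond control limits, cut at about 13% in these data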
sPLA2-III inh: Blocks human group III sPLA2 activity; Q9NZ20; QFRET BODIPY PC-A2 liposome hydrolysis, fluorescence; inhibition, % at 12.2 µM; 370,000 tested, 0.56% active;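 active = inhibition above mean plus 3 SD of compounds lying within the high and low control bounds, cut at about 19% in these data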;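 note: 0% = median of test compound wells and 100% = no enzyme DMSO wells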
PLC-gamma1 inh: inhibitors of human phospholipase C gamma1 | inhibition, % at 12.2 µM | 370,000 tested, 0.84% active | P19174 | purified PLC-gamma1, fluorogenic substrate, fluorescence; in the data active = inhibition above about 9.5%
PLCb3 inh: PLC-beta3 (human) inhibition, primary screen; Purified PLC-beta3, fluorogenic substrate, fluorescence; 370,000 tested, 0.18% active; Q01970; inhibition, % at 12.2 µM; in the data active = inhibition above about 11%;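 note: 0% = median of compound wells on plate and 100% = full blocker control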
ADAM10 inh: inhibits human ADAM10. inhibition, % at 7 µM. recombinant ADAM10, EDANS/DABCYL FRET peptide cleavage, 3 h. 370,000 tested, 0.62% active. O14672;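 active = inhibition above a per-campaign cutoff equal to the mean of compounds falling between control-based bounds plus 3 SD, cut at about 20% in these data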;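 note: 0% = DMSO wells while the 100% control is not disclosed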
Target sequence (O14672 214-748 limits assumed): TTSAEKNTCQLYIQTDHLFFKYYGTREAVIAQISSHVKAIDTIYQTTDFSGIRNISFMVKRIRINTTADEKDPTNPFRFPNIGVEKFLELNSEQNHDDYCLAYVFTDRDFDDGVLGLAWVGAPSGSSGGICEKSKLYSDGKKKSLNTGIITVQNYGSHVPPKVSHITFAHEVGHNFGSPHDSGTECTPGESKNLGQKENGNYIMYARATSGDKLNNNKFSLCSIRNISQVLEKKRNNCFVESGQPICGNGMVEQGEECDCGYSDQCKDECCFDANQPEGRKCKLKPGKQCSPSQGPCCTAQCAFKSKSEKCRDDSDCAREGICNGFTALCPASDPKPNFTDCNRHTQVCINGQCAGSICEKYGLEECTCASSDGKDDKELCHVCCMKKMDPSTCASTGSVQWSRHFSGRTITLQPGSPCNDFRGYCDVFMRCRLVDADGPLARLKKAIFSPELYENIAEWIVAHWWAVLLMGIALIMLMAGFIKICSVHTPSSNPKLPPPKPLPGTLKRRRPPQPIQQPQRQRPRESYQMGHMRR
* hit, by the source's call; i = inactive; · = no result given. Only some compounds are listed: those with a hit (about 3.4% of all), similar ones and a draw of the others.

SMILES | ADAM17 inh | proKLK7 act | sPLA2-III inh | PLC-gamma1 inh | PLCb3 inh | ADAM10 inh
CN1C(=O)c2cc(NC(=O)Nc3ccccc3)ccc2OC[C@H]2O[C@@H](CC(=O)Nc3cc(F)ccc3F)CC[C@@H]21 | -3 | 0 | -15 | 5 | 4 | 4
COC(C/C=C\[C@H](O)[C@@H](C)OCc1ccccc1)OC | 7 | 1 | 12 | 3 | 12* | 4
COc1ccc(OC)c(NC(=O)c2nnn(Cc3ccccc3C)c2N)c1 | 7 | -10 | -25 | 1 | -1 | 27*
CCCCn1c(SC(C)C(=O)c2ccc(OC)cc2)nc2cc(S(N)(=O)=O)ccc21 (stereo not drawn) | 20* | 0 | -32 | 7 | 2 | 26*
CCCCOC(=O)CCN1C(=O)/C(=C/c2ccccc2)SC1=S | 0 | · | -4 | 3 | -1 | 3
Cc1cccn2c(=O)c3cc(C(=O)NCc4ccc(F)cc4)c(=N)n(CCCN4CCOCC4)c3nc12 | -284 | 2 | 3 | -121 | -189 | i
Cc1ccc[n+](-c2nc3ccccc3nc2[N-]S(=O)(=O)c2ccccc2)c1 | -4 | 1 | -6 | -1 | -8 | -1
Cc1ccc2c(CN3CCN(CCO)CC3)cc(=O)oc2c1C | -4 | 0 | 0 | -2 | -2 | -6
O=C(CCCNC(=O)c1ccc(Cl)cc1)OCc1cccc(Br)c1 | 0 | 0 | -5 | 3 | -11 | 4
CCOc1cc(N2CCOCC2)c(OCC)cc1NC(=O)CN1CCc2ccccc2C1 | -1 | -1 | 5 | 8 | 11* | 6
CC(Cl)C(=O)N1CCC(C(=O)NC2CCCc3ccccc32)CC1 (stereo not drawn) | 2 | 0 | -2 | 1 | 3 | 2
COc1ccc(O)c(/C=N/Nc2nc(Nc3ccccc3)nc(-n3nc(C)cc3C)n2)c1 | 11* | -17 | -5 | -36 | -34 | 14
CC1CCN(S(=O)(=O)c2ccc(NC(=O)Cn3nnc(-c4ccccc4)n3)cc2)CC1 | 10* | 1 | -18 | 8 | 7 | 19
Brc1ccc(OCCCCCN2CCOCC2)cc1 | 8 | 0 | 8 | 9.7* | 5 | 6
COc1ccc(-c2cc(C3CCN(Cc4cccc(C(F)(F)F)c4)CC3)[nH]n2)cc1 | 12* | 0 | -22 | 8 | 0 | 24*
CC(=NNC(=O)c1ccncc1)c1ccc2ccccc2c1O | -2 | -2 | 20* | -62 | -101 | 1
CC1(C)CC(Cc2ccc(C(=O)c3ccccc3)cc2)N(C(=O)OC(C)(C)C)N1 (stereo not drawn) | 8 | 0 | 0 | 11* | 9 | 7
CCCCNC(=O)C1CCCN1C(=O)Nc1ccc2c(c1)OCO2 (stereo not drawn) | 0 | 0 | 0 | 0 | 0 | -2
CN(C)c1ccc(NC(=O)CSc2nc3ccccc3c(=O)n2C2CCCCC2)cc1 | 12* | 0 | 14 | 1 | 1 | 12
Cc1cccc(C)c1-n1nnnc1C(c1ccccc1OC(F)(F)F)N1CCN(C/C=C/c2ccccc2)CC1 (stereo not drawn) | 5 | 0 | -12 | 12* | 8 | 7
CN(C)S(=O)(=O)c1ccc(NCC2COc3ccccc3O2)c([N+](=O)[O-])c1 (stereo not drawn) | 2 | 0 | -2 | 4 | 3 | 12
C=CC[C@H]1C=C[C@@H](C(C(=O)OC)C(=O)OC)CN1C(C)=O | -4 | 0 | 4 | 20* | -2 | -6
CCOc1ccc(C(C(=O)NC2CCCC2)N(CCOC)C(=O)CNC(=O)c2ccco2)cc1 (stereo not drawn) | -6 | 0 | 3 | -3 | -9 | 0
COc1ccc(OCCNc2cc(N3CCCCC3)ccc2[N+](=O)[O-])cc1 | -1 | 0 | -3 | 1 | 3 | 1
N#Cc1ccc(-c2csc(NNC(=O)c3ccccc3)n2)cc1 | 1 | 0 | 39* | -9 | -15 | 3
SMILES | ADAM17 inh | proKLK7 act | sPLA2-III inh | PLC-gamma1 inh | PLCb3 inh | ADAM10 inh
CC(C)CN(C(=O)CCNC(=O)c1ccc([N+](=O)[O-])cc1)C1CCS(=O)(=O)C1 (stereo not drawn) | 5 | 0 | 8 | 7 | 11* | -2
Cc1nn(-c2ccccc2)nc1C(=O)Nc1ccccc1C(=O)NCC1CC1 | -5 | 0 | 5 | 0 | -4 | 3
CCCOc1ccc(C(=O)NNC(=S)NC(=O)c2ccccc2)cc1 | 3 | 0 | 20* | 0 | -2 | 7
Cc1c(O)c(CN2CCCCC2)cc2c1oc(=O)c1ccccc12 | -6 | 0 | -4 | -41 | -45 | -8
c1ccc(CSc2nccc(-c3ccco3)n2)cc1 | -2 | 0 | 4 | 1 | -9 | -7
O=C(NCCc1ccccc1)OCc1cn(-c2ccc(F)c(F)c2)nn1 | 1 | 0 | 5 | 1 | -3 | 4
Cc1ccccc1OCCC(=O)OCC(=O)Nc1ccc(C)c(S(=O)(=O)N2CCCCC2)c1 | 8 | 0 | -26 | 6 | 1 | 18
O=C(N=C1N=C2C=CC(Br)=CN2Cc2ccccc21)c1ccc([N+](=O)[O-])cc1[N+](=O)[O-] | 9.1* | 0 | 10 | 13* | 11* | 18
CCC(CO)N=CC1=C(O)CC(C)(C)CC1=O (stereo not drawn) | 4 | 0 | 6 | 1 | 9 | 9
CC(C)(C)S(=O)N1C[C@H]2CC(=O)C=C2[C@@H]1CCO (stereo partly drawn) | -3 | 0 | 10 | 5 | 2 | -8
Cc1ccc(C(=O)N/N=C/c2c(O)ccc3ccccc23)cn1 | 5 | -7 | 30* | -60 | -89 | 2
CCCCCCCCN1C(=O)[C@@H](CC(=O)NCCCCc2ccccc2)C[C@@]2(C(=O)OC)C1=C[C@H](COCc1ccccc1)O[C@@H]2C | 3 | 0 | -7 | 1 | 3 | 8
COC(=O)c1ccc(Oc2nc(NC(C)C)nc(N(C)C)n2)cc1 | 4 | 0 | 6 | 3 | 15* | 3
CCCN(CCC)S(=O)(=O)c1cccc(C(=O)N=c2sccn2C)c1 | -1 | 0 | -12 | -36 | -42 | -6
CC(=O)Oc1ccc2c(C)cc(=O)oc2c1C(=O)c1ccccc1 | -14 | 10 | -3 | -17 | -17 | -65
O=C(Nc1cccc(-c2ccc(F)cc2)c1)C1CCCN(Cc2cccnc2)C1 (stereo not drawn) | -7 | 0 | 2 | 0 | -6 | 4
